# The full data set covers some 8,800 targets. This sample favours those with a hit. About 0.5% of all pairs of compound and target were hits. Values without a mark were called inactive.
# Legend:
# Assay in all cases: log2 fold change, soluble protein after heating vs DMSO (PISA); higher = thermal stabilisation; K562 lysate, 10 uM; active = over 0.2 and 3.5 SD of the protein, either way, in both replicates (recomputed)
# [1] = compound: C1=CC=C(C=C1)[C@H](COC2=CC3=C(C=C2)NC(=O)N3)NC(=O)C4=CC=CN(C4=O)CC5=CC(=C(C=C5)F)F
# Procedure, shortened: (§1)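 Log-two fold change in thermal stability relative to solvent controls is reported from duplicates. For each sample, crude K562 extract from dounce-homogenised pellets in PBS pH 7.4 with 1 mM MgCl2, at 1 mg/mL protein, was treated with 10 μM compound for 30 min. Aliquots heated for 3 min across 48°C-58°C were pooled, brought to 0.5% NP-40 at 4°C and cleared at 21,000xg for 90 min. The supernatant was quantified by TMTpro 16plex LC-MS/MS with channel sums equalised.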
# [2] = compound: CC1=C(SC2=C1C(=N[C@H](C3=NN=C(N32)C)CC(=O)N)C4=CC=C(C=C4)Cl)C
# Procedure, shortened: as §1
# [3] = compound: CC1=C2C(=CC=C1)N=C(N(C2=O)C3=CC=CC=C3C)CN4C=NC5=C(N=CN=C54)N
# Procedure, shortened: as §1
# [4] = compound: Cc1sc2c(c1C)C(c1ccc(Cl)cc1)=N[C@@H](CC(=O)OC(C)(C)C)c1nnc(C)n1-2
# Procedure, shortened: as §1
# [5] = compound: c1ccc([C@@H]2C[C@H]2NC2CCNCC2)cc1
# Procedure, shortened: as §1
# UniProt O15379, sequence (O15379 whole entry, looked up): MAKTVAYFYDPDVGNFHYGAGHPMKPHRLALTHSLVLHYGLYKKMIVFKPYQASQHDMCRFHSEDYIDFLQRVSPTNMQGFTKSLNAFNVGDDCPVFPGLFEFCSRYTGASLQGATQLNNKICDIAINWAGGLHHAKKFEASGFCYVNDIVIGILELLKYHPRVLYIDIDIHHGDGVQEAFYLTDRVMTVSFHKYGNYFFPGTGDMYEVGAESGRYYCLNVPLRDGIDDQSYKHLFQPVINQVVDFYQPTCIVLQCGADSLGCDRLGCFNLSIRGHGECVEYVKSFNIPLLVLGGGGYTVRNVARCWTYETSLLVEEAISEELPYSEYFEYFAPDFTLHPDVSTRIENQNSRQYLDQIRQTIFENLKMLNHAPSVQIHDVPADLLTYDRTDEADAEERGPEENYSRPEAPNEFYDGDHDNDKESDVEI
# UniProt P25098, sequence (P25098 whole entry, looked up): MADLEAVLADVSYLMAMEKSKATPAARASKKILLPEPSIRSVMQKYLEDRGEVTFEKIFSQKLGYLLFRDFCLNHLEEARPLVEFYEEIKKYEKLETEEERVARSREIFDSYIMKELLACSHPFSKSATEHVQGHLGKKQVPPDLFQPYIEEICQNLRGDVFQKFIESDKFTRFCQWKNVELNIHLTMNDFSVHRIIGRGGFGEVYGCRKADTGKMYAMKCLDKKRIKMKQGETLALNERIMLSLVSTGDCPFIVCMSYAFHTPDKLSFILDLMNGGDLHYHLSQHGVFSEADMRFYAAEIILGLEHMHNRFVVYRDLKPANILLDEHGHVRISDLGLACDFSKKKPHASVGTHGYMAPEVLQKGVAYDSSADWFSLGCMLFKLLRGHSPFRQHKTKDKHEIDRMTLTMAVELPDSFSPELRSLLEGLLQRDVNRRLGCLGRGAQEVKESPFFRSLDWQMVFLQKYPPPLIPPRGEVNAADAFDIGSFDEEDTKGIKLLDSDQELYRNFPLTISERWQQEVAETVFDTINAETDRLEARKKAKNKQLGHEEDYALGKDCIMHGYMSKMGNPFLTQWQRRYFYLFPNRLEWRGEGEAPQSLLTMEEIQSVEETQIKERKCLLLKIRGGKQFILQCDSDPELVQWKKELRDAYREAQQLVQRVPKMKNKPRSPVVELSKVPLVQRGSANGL
# UniProt P02724, sequence (P02724 whole entry, looked up): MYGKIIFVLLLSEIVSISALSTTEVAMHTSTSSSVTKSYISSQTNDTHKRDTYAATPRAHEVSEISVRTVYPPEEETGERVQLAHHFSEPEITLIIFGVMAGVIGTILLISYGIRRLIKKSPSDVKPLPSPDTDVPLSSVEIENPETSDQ
# UniProt Q7Z5Y7, sequence (Q7Z5Y7 whole entry, looked up): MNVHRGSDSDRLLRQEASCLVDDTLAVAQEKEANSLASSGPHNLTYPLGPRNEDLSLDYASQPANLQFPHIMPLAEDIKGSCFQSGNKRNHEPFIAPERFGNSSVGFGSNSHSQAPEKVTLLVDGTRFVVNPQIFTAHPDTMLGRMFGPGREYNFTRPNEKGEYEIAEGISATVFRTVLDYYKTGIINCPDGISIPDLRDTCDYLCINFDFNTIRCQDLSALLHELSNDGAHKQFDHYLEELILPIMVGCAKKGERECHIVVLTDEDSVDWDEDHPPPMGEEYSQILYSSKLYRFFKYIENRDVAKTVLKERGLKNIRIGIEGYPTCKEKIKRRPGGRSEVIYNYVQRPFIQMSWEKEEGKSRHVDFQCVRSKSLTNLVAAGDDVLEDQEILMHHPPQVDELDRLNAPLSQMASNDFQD
# UniProt P15104, sequence (P15104 whole entry, looked up): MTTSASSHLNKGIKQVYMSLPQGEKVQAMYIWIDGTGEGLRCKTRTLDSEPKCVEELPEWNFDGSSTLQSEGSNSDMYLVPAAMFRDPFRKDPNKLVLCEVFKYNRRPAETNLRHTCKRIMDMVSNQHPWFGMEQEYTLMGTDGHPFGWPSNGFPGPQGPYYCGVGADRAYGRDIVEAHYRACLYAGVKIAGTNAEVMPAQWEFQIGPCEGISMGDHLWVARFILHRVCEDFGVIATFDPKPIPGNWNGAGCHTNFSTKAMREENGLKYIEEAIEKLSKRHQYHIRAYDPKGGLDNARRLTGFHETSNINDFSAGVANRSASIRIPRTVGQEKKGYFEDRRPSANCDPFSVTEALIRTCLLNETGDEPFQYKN
# UniProt P11142, sequence (P11142 whole entry, looked up): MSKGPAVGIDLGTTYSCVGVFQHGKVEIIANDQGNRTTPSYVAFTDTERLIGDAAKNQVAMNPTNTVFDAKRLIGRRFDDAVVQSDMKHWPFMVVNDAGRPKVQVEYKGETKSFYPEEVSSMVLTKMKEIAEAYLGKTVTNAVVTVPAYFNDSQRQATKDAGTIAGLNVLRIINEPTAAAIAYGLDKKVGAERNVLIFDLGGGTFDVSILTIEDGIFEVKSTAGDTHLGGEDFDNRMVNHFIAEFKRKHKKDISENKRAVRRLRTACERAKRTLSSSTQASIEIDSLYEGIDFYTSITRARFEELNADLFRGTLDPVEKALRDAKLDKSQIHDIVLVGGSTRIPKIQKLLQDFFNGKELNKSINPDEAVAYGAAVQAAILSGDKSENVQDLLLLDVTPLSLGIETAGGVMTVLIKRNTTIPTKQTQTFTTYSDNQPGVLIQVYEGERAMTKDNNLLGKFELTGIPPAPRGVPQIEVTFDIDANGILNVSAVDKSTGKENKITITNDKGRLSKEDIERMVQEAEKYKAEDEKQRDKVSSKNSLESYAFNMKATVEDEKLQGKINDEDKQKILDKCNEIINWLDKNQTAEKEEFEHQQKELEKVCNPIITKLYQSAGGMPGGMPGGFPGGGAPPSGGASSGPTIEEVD
# UniProt P13598, sequence (P13598 whole entry, looked up): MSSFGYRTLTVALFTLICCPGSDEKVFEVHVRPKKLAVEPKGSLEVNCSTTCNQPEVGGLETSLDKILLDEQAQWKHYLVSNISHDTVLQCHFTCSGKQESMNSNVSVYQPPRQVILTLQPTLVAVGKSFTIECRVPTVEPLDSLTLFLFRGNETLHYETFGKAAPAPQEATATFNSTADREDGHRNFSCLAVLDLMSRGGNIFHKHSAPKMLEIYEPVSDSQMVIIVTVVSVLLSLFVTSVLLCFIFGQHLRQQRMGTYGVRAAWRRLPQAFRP
# UniProt Q7Z4V5, sequence (Q7Z4V5 whole entry, looked up): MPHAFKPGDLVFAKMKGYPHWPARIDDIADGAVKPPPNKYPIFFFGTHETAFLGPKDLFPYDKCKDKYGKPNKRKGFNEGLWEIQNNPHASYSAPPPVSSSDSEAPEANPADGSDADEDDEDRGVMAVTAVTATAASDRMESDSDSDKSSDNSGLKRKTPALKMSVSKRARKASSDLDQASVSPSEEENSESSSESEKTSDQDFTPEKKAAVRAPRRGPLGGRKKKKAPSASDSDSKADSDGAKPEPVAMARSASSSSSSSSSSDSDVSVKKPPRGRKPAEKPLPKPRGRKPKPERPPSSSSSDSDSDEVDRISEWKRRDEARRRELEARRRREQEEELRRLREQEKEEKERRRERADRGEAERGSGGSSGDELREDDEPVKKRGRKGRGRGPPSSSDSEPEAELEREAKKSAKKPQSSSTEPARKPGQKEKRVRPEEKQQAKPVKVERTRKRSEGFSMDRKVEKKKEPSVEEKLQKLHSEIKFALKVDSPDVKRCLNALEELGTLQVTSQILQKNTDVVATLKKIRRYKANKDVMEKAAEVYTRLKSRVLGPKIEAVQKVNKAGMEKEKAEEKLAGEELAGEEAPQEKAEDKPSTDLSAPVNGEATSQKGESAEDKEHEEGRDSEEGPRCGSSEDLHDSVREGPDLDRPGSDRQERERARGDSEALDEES
# UniProt P55795, sequence (P55795 whole entry, looked up): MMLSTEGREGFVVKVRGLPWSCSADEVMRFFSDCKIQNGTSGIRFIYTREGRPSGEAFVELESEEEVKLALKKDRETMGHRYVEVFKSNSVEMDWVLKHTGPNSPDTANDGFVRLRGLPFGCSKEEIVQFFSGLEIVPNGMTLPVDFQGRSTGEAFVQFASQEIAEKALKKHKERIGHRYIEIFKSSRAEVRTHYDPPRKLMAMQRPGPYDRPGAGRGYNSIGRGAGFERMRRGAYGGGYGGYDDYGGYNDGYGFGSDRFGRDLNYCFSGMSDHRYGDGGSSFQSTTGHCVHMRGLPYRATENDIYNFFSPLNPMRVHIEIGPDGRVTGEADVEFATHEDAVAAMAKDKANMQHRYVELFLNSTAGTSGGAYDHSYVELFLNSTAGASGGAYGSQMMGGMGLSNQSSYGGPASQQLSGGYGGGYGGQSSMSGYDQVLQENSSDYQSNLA
# UniProt Q9NVR2, sequence (Q9NVR2 whole entry, looked up): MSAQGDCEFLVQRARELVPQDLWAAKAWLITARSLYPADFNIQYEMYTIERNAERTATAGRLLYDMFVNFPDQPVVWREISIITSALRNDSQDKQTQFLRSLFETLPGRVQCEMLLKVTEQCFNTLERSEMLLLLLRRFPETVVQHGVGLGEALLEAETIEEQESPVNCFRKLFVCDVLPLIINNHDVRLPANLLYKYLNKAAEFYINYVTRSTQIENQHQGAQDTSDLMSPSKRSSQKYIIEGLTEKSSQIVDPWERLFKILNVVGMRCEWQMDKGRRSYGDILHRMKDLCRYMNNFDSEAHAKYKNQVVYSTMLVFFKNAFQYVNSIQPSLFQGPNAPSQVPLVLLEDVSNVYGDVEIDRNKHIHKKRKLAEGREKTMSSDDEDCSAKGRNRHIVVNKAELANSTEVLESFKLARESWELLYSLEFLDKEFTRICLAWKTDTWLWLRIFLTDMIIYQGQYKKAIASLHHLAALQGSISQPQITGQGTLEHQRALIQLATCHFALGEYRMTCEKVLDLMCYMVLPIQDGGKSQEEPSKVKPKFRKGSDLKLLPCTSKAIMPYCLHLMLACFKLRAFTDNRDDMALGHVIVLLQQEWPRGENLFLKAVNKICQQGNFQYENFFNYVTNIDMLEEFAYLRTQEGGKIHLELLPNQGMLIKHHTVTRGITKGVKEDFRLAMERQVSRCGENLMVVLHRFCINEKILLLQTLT
Target,log2 fold change [1],log2 fold change [2],log2 fold change [3],log2 fold change [4],log2 fold change [5]
GIT1 (UniProt Q9Y2X7),0.013,-0.008,0.009,0.093,0.073
HNRNPM (UniProt P52272),-0.099,0.034,0.041,-0.025,0.014
GOLGA6B (UniProt A6NDN3),-0.041,0.006,0.009,-0.123,0.012
IARS (UniProt P41252),-0.027,0.026,0.025,0.066,0.047
HIST2H2BC (UniProt Q6DN03),-0.03,0.065,0.014,0.003,0.165
HDAC3 (UniProt O15379),-0.035,0.009,0.006,0.044,0.014
INPP4A (UniProt Q96PE3),-0.079,0.112,0.027,0.036,0.017
KDM5B isoform 2 (UniProt Q9UGL1),-0.07,0.117,0.018,0.07,-0.229
HSPA8 (UniProt P11142),0.002,-0.014,-0.004,-0.004,0.006
GRK2 (UniProt P25098),-0.05,0.009,0.03,0.007,-0.008
HMGN4 (UniProt O00479),-0.137,-0.395,-0.186,0.297,0.513
GON4L (UniProt Q3T8J9),0.027,0,0.008,0.003,0.466 (active)
INTS1 (UniProt Q8N201),-0.017,0.065,-0.045,0.019,0.004
INTS10 (UniProt Q9NVR2),-0.015,-0.057,0.023,-0.077,-0.003
GLUL (UniProt P15104),-0.011,-0.063,-0.085,0.031,0.053
HECTD4 (UniProt J3KPF0),-0.013,0.023,0.068,-0.03,0.043

Target,log2 fold change [1],log2 fold change [2],log2 fold change [3],log2 fold change [4],log2 fold change [5]
HAUS7 isoform 2 (UniProt Q99871),0.163,0.036,0.019,0.069,0.032
HNRNPH2 (UniProt P55795),0.036,-0.007,0,0.105,-0.011
HAUS4 (UniProt Q9H6D7),-0.009,-0.043,0.019,0.019,0.02
GYPA (UniProt P02724),0.071,-0.055,-0.002,0.138,0.236
HDGFL2 isoform 2 (UniProt Q7Z4V5),0.051,-0.014,0.01,-0.076,-0.212
H2AFY (UniProt O75367),-0.035,0.045,0.026,0.296 (active),-0.045
HNRNPD isoform 3 (UniProt Q14103),-0.087,-0.145,0,-0.096,-0.003
GMDS (UniProt O60547),-0.003,-0.014,0.042,0.033,0.005
INF2 (UniProt Q27J81),0.016,0.017,0.015,-0.014,-0.06
IMPDH1 isoform 6 (UniProt P20839),-0.008,0.025,-0.009,0.053,-0.051
HERC2 (UniProt O95714),0.005,-0.07,-0.011,0.018,-0.037
HAUS5 (UniProt O94927),0.043,0.02,0.003,-0.055,0.089
GTPBP2 (UniProt Q9BX10),0.019,0.021,0.025,0.049,0.034
HSD17B10 (UniProt Q99714),-0.006,0.062,0.03,0.022,0.003
ICAM2 (UniProt P13598),0.03,-0.025,-0.006,-0.022,0.084
KCTD20 (UniProt Q7Z5Y7),-0.031,-0.011,0.097,-0.009,0.078

# From the supplement of paper PMC10849652
